Experimental data published in the supplement of paper PMC3334620.
In all, about 33,000 sequences were measured (“E-score (-0.5 to 0.5)”: median about -0.032, highest 2% from about 0.36 on). The sample as a whole holds a higher share of the highest values than the screen did.

Each sequence was assayed against T1, Sko1 (UniProt Q02100) (assay: PBM E-score (8-mer binding enrichment) (E-score (-0.5 to 0.5)); higher = stronger / more preferred TF binding). Details: protein concentration: 200 nM; construct: GST-full length.
T1 sequence: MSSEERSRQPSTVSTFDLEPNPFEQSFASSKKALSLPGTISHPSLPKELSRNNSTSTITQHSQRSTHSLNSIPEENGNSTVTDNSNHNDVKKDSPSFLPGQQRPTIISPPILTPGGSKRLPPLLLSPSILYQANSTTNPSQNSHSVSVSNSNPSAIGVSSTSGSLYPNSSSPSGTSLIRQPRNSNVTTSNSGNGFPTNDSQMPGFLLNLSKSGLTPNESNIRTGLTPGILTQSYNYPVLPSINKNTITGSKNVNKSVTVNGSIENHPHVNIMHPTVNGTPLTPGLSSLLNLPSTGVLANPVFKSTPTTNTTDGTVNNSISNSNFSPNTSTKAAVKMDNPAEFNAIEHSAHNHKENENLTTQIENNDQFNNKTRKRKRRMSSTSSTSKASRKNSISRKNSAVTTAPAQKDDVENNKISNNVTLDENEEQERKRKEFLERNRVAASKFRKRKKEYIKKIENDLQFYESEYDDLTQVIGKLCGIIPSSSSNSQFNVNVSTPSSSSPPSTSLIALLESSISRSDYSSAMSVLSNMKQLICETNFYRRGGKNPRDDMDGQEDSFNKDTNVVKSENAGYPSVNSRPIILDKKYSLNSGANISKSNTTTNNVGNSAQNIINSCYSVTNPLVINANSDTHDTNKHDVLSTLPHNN
Summary of the method: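 PURExpress in vitro transcription/translation supplied GST-tagged yeast transcription factors, either full-length or DNA-binding domain. Applied at about 100-200 nM to universal all-10-mer Agilent arrays double-stranded by primer extension, the bound protein was detected with fluorescent anti-GST. E-scores, modified Wilcoxon-Mann-Whitney statistics, were given by the Universal PBM Analysis Suite to ungapped eight-base words pooled with their reverse complements after masliner normalisation.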

Sequence	PBM E-score
AGTATTAA	0.261
TATACGCA	0.411
CGTACTCC	0.201
ATAATGAG	0.114
ATGACATA	0.437
AGTCGTTA	0.0683
ACGTCCAC	0.314
GGTCATGA	0.111
CTTTACGA	0.218
GTGGCGTA	0.325
CTCCTTGA	-0.159
GACGTCCC	0.217
CGGTCATC	-0.0713
AGGGGAGC	-0.294
CGCTGACG	0.389
AACGCATA	0.219
CTAACGTA	0.374
CCGCTGAG	-0.29
CCGTCGAC	-0.145
ATGTCCAA	0.0296
AACACGTA	0.459
GAGATGAC	0.254
CGATGTAA	0.175
GACGGTAC	0.171
ACGTGTAA	0.386

Sequence	PBM E-score
GAACGTTA	0.18
GGACTCGA	-0.342
ACGTACGC	0.453
CCTGGTAA	-0.124
ACGTTCGG	0.0529
CGACGACA	0.0871
GCGTCGTA	0.234
TGTTGCAA	0.131
ACGTATCA	0.438
AGGGCGAC	-0.2
ACTACGGC	-0.0407
ACGTGAAG	0.326
GGCGAAAA	0.0196
AATACGTC	0.464
ACACTACT	-0.0134
AATCACGA	0.0581
CGTAATAC	0.451
AGGTGAGG	-0.192
ATACGTTC	0.374
GACACGTA	0.44
AGACGTTG	0.111
AGGAGATC	-0.214
ATCTTCGC	0.1
AACGTCAA	0.424
AGGCCTGC	-0.301

Sequence	PBM E-score
CTCACTAA	0.118
GACCTAGA	0.0106
TATCTGGA	-0.215
GTGAGGTA	0.0525
ACTGACGA	0.364
GCGCGTAA	0.336
CTACGGAA	0.157
CCGTCTAC	0.0306
AGTCAGAC	-0.203
GATAGAGA	-0.084
CTTCGTGA	0.186
ATTGTTGC	0.236
CACACGTC	0.446
GACACGGA	-0.224
ATTACGCG	0.431
AGTACATC	0.142
CGTACGAA	0.269
ACGTATAT	0.453
AACTCCTT	-0.0253
ACGCACAT	0.387
AGAGCACC	-0.328
GGACGTAA	0.426
GTGCGCAA	0.114
CGTTCGAG	0.189
ATGTGTTG	0.203

Sequence	PBM E-score
GGCTTGTA	-0.158
CTACGTGC	0.354
GTCGTAAA	0.282
ATTCAAGC	0.106
CCGTATTA	0.152
CGACGTGC	0.22
CAAGTATG	0.0253
CGCCCTGC	-0.236
CGCGTAAA	0.311
GACGTATA	0.453
GAGTAAGA	0.0882
GGACGTCA	0.466
AACACGAA	0.187
GTGCGTTA	0.259
CCGTACTC	-0.132
GGTCAGAA	-0.206
GAAGCTTC	-0.375
CCGTCAGG	-0.0861
CTAACTTC	0.0478
CACGTAAG	0.448
AGCTCAAT	0.016
GAACGTGA	0.175
ACGCACGC	0.316
GCGATGAC	0.374
ACGTAAGC	0.455

Sequence	PBM E-score
GAGTAATA	0.183
CTGCAATC	-0.0429
GAGAAACC	-0.146
CTAACTTA	0.00938
CCGAACTC	-0.125
CAAAAAAA	0.187
ATCCACTA	-0.0731
CTACGCGA	0.167
GGCGTACA	-0.0526
AGACGAAA	0.199
GAAACGTA	0.398
CATATGAG	-0.0409
ACGTCGAG	0.254
CATCCTAA	0.173
CTTACGCC	0.193
ACTTCTAA	-0.0244
AATATGAC	0.367
CAGATCTC	-0.196
AATCCAAT	0.0698
ACAACCGG	-0.197
AACACGAG	0.033
ATATGCGC	0.0277
AGTCACTA	0.0867
AGATGACG	0.476
CTCGTCAG	0.176

Sequence	PBM E-score
AAATACGC	0.315
CCCGCTAC	-0.15
GTAAAAAC	0.184
CGCCTACC	-0.145
GGAACGTA	0.289
ACGTCAGC	0.48
ACTTAGAG	-0.0119
CCTATTTC	0.0978
CCTACGCA	0.361
AATAACGC	0.106
ATACGGAT	0.111
AGATGACA	0.256
ATGCGTTA	0.247
GAGCGTAA	0.218
ACGTAGCG	0.42
CCAAACCG	-0.149
GCGTGTCA	0.216
GGTAAATA	0.0846
AAGTCACG	0.126
ACGCGGAA	0.0704
AAACGGGC	-0.131
ATATGTCA	0.339
AATACGAA	0.324
AAGTACGT	0.44
AGTGACGG	0.146

Sequence	PBM E-score
ACGAAGGG	0.129
AGTACGAG	0.00509
TAAGCAGA	-0.00339
AGGTCCAT	0.0213
CAGCATCG	-0.332
CAACGTCA	0.47
AGATGGTC	-0.139
CAAAAATC	0.131
AAGGGAGG	-0.244
ACGTGTCA	0.378
ACCGGGTG	-0.224
CCGTAAAC	0.104
ACAGTCTG	-0.171
CTCGTCAA	0.0618
GATACGAA	0.227
ATTAAGCG	0.0319
AGCACGTA	0.406
ACCTACGG	-0.217
ATGTACAT	0.32
AAAGGTAT	0.0611
GCATAAAC	0.166
CGCTCTTA	0.112
AGCTGACG	0.347
AACGTTAT	0.368
TCGTACAA	0.206

Sequence	PBM E-score
ACGTGTAT	0.414
ATGTCACA	0.324
CCATTACC	-0.148
CCGTATGC	-0.0726
GCGTAGAC	0.0511
CGCGTAGA	0.0669
CTGTACCC	-0.24
AGGAGCCC	-0.142
CTGCCATA	-0.0751
ACCACGTG	0.362
CCGCTGTC	-0.153
ATTATGAC	0.349
GCGTGATA	0.145
AGTCATTC	0.135
CTAACGAA	0.0318
GACGTTAA	0.368
CTGCGTCA	0.435
CTTGTTAC	0.094
CGCTCTCA	-0.0854
CCACTCGC	-0.25
CCTACGCG	0.117
CGAATACC	-0.0967
AACCACGA	-0.0344
AATGCTTA	-0.1
CAAACGTA	0.416

Sequence	PBM E-score
GTCTGATA	-0.114
GTCATGAC	0.392
AGCAAAAC	0.0756
CAATTCAC	0.049
ACATTACT	0.0825
TAGAGAGA	-0.0704
ATCAGATC	-0.0621
ACGTGTAC	0.409
AACACGCC	-0.0487
CTACGAAC	0.0886
AACTCACA	0.0634
ACGACGAG	0.00694
AATGTCGT	0.371
ATACGCCC	-0.0909
ATGCAAAC	0.108
CATTGTTA	0.108
ACACACGG	-0.0648
AGTCATGC	-0.0777
CTGATCCC	-0.269
AGATACCC	-0.0725
AGCGCTGC	-0.167
GTTCGTTA	0.107
GTTCGTGA	-0.0757
AACTACGC	0.305
